Here are results for 11 compounds from PMC5540273 (PLoS ONE, 2017).

Each structure is given as a SMILES string.

Some test systems named below: MERTK; MET; MKK7; MKNK1; MKNK2; MLK2; MLK3; MRCKA; MST1R; MST4; MTOR; MUSK; MYLK2.
What all share (settings): concentration: 1 μM, replicates: in singlicate; n = 1
For the next assay, the system named is T1, MINK.
T1 construct: gene MINK1

The test system of another assay is T2, MLCK.
T2 construct: gene MYLK3

Another assay deals with T3, MLK1.
T3 construct: gene MAP3K9

The test system of another assay is T4, MRCKB.
T4 construct: gene CDC42BPB

The subject of another assay is T5, MST1.
T5 construct: gene STK4

For the next assay, the system named is T6, MST2.
T6 construct: gene STK3

In another assay the test system is T7, MST3.
T7 construct: gene STK24
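Note: KINOMEscan kinase panel screen.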

As to `Fc1ccc(Nc2nccc(-c3c(-c4ccc(Cl)cc4)nn4ncccc34)n2)cc1F` [GW829058], the “%Inh” value turned out to be 0% in the assay with MERTK; 3% with MET; 14% in the assay on MINK; 23% in the assay on MKK7; 0% in the assay with MKNK1; 2% in the assay on MKNK2. Also, the “%Inh” value in the assay with MLCK was 9%; in the assay on MLK1, 2%; in the assay with MLK2 it was 12%; with MLK3, 4%; in the assay on MRCKA it was 2%; in the assay with MRCKB it was 21%. Moreover, the “%Inh” value in the assay on MST1R turned out to be 0%; in the assay with MST1, 13%; with MST2, 11%; with MST3, 0%; in the assay with MST4 it was 30%; in the assay with MTOR it was 26%. The figures for the “%Inh” value with MUSK and in the assay on MYLK2 were 26% and 16%, respectively.

With `COc1ccc(Nc2nccc(N3CCC(NC(=O)c4cccc(NC(C)=O)c4)C3)n2)cc1` (stereo not drawn) [GSK1379732], the “%Inh” value in the assay with MERTK was 24%; in the assay with MET it was 0%; in the assay with MINK, 17%; in the assay with MKK7, 0%; in the assay on MKNK1, 0%; with MKNK2 it was 12%. The “%Inh” value in the assay on MLCK came out at 31%; in the assay with MLK1, 0%; with MLK2 it was 0%; with MLK3 it was 12%; in the assay on MRCKA it was 0%; with MRCKB, 0%. Also, the “%Inh” value is 34% in the assay with MST1R; 0% with MST1; 10% with MST2; 13% in the assay with MST3; 0% in the assay with MST4; 8% in the assay on MTOR. For the same compound, the “%Inh” value in the assay on MUSK is recorded as 0%; in the assay on MYLK2, 8%.

Regarding `Cl.O=S(=O)(c1cccc(F)c1)c1ccc(Nc2ncnc3cc(Br)sc23)cc1Cl` [GSK306886], the “%Inh” value with MERTK is 37%; in the assay with MET, 0%; with MINK, 0%; with MKK7, 0%; with MKNK1, 11%; in the assay on MKNK2, 11%. The “%Inh” value was 0% in the assay with MLCK; 0% in the assay on MLK1; 0% in the assay on MLK2; 2% in the assay with MLK3; 18% in the assay with MRCKA; 9% in the assay with MRCKB. Moreover, the “%Inh” value amounted to 20% in the assay on MST1R; 0% with MST1; 9% with MST2; 2% in the assay with MST3; 0% with MST4; 12% with MTOR. Moreover, the “%Inh” value in the assay with MUSK is given as 8%; with MYLK2 it was 3%.

With `Cn1ccc2ncnc(Oc3ccc(NC(=O)Nc4cccnc4)c(Cl)c3)c21`, the “%Inh” value in the assay on MERTK amounted to 6%; with MET, 15%; in the assay with MINK, 0%; with MKK7 it was 0%; in the assay with MKNK1, 10%; in the assay on MKNK2, 0%. The “%Inh” value was found to be 0% with MLCK; 14% in the assay with MLK1; 2% in the assay with MLK2; 0% with MLK3; 0% in the assay on MRCKA; 0% in the assay on MRCKB. Moreover, the “%Inh” value with MST1R was determined as 15%; in the assay on MST1, 12%; in the assay with MST2 it was 0%; in the assay with MST3, 10%; with MST4, 0%; in the assay with MTOR, 0%. Besides, the “%Inh” value in the assay with MUSK amounted to 7%; in the assay on MYLK2, 0%.

As to `COC(=O)c1cccc(NC(=O)NCCNc2ccnc(Nc3ccc(F)cc3)n2)c1` [GSK1379883], the “%Inh” value amounted to 18% in the assay with MERTK; 0% in the assay on MET; 0% in the assay with MINK; 0% in the assay on MKK7; 7% in the assay on MKNK1; 5% with MKNK2. In addition, the “%Inh” value in the assay with MLCK was 0%; in the assay on MLK1, 0%; in the assay with MLK2, 8%; in the assay on MLK3, 6%; in the assay on MRCKA, 0%; in the assay with MRCKB, 0%. For the same compound, the “%Inh” value in the assay with MST1R was 25%; in the assay with MST1 it was 0%; with MST2 it was 5%; with MST3 it was 0%; in the assay with MST4 it was 0%; in the assay with MTOR, 37%. For the same compound, the figures for the “%Inh” value in the assay with MUSK and in the assay with MYLK2 were 4% and 0%, respectively.

As for `CNc1nccc(-c2c(-c3ccc(F)cc3)ncn2C2CCN(C)CC2)n1` [SB-222903], the “%Inh” value in the assay with MERTK was 0%; in the assay on MET, 6%; with MINK, 43%; with MKK7, 0%; in the assay on MKNK1, 0%; in the assay on MKNK2 it was 0%. Also, the “%Inh” value in the assay on MLCK was 0%; in the assay on MLK1 it was 0%; with MLK2, 31%; with MLK3, 0%; in the assay with MRCKA, 0%; with MRCKB, 5%. Further, the “%Inh” value in the assay with MST1R was 0%; in the assay on MST1, 0%; with MST2, 0%; with MST3 it was 0%; in the assay on MST4, 0%; with MTOR, 18%. Besides, the “%Inh” value with MUSK and in the assay on MYLK2 was 0% in each case.

For the compound `Cl.c1ccc(Cn2ccc3cc(Nc4ncnc5ccccc45)ccc32)cc1` [GW275568], the “%Inh” value is recorded as 0% in the assay on MERTK; 2% in the assay on MET; 12% in the assay with MINK; 7% in the assay on MKK7; 6% in the assay on MKNK1; 12% in the assay with MKNK2. Also, the “%Inh” value is 0% in the assay on MLCK; 0% in the assay with MLK1; 0% in the assay on MLK2; 13% in the assay on MLK3; 7% in the assay on MRCKA; 11% in the assay on MRCKB. Also, the “%Inh” value came to 43% in the assay on MST1R; 0% with MST1; 22% with MST2; 17% with MST3; 0% in the assay with MST4; 16% in the assay with MTOR. Moreover, the “%Inh” value in the assay with MUSK is listed as 11%; in the assay with MYLK2, 19%.

On to `Clc1cc(Nc2ncnc3cc[nH]c23)ccc1OCc1ccccn1`, for which the “%Inh” value in the assay with MERTK was determined as 0%; in the assay on MET, 4%; in the assay with MINK, 33%; in the assay with MKK7 it was 5%; with MKNK1, 35%; with MKNK2, 22%. Further, the “%Inh” value was determined as 0% in the assay with MLCK; 0% in the assay on MLK1; 2% with MLK2; 0% in the assay with MLK3; 0% with MRCKA; 8% in the assay with MRCKB. Also, the “%Inh” value in the assay on MST1R came out at 37%; in the assay with MST1 it was 12%; in the assay with MST2 it was 48%; in the assay with MST3 it was 28%; in the assay with MST4 it was 0%; with MTOR, 0%. In addition, the “%Inh” value came to 13% in the assay with MUSK and 11% in the assay with MYLK2.

On to `Cc1cccc(-c2nc(Nc3ccc4[nH]nnc4c3)c3ccccc3n2)n1` [GW867587], for which the “%Inh” value turned out to be 19% in the assay on MERTK; 0% in the assay with MET; 0% in the assay on MINK; 0% in the assay on MKK7; 8% in the assay with MKNK1; 0% in the assay with MKNK2. Besides, the “%Inh” value in the assay on MLCK came out at 0%; in the assay on MLK1 it was 0%; in the assay on MLK2, 0%; in the assay with MLK3, 0%; in the assay with MRCKA it was 0%; in the assay with MRCKB, 2%. Also, the “%Inh” value was determined as 0% in the assay on MST1R; 0% in the assay with MST1; 0% with MST2; 0% with MST3; 0% in the assay on MST4; 5% in the assay with MTOR. The figures for the “%Inh” value in the assay on MUSK and in the assay with MYLK2 were 2% and 0%, respectively.

Consider `CCc1nc(-c2cccc(C)c2)c(-c2ccnc(NC(=O)c3ccccc3)c2)s1`, for which the “%Inh” value in the assay with MERTK came to 3%; with MET, 2%; in the assay on MINK it was 61%; in the assay with MKK7 it was 0%; with MKNK1, 0%; in the assay on MKNK2, 8%. In addition, the “%Inh” value amounted to 0% in the assay on MLCK; 0% with MLK1; 16% in the assay with MLK2; 0% in the assay with MLK3; 0% in the assay with MRCKA; 0% in the assay on MRCKB. Besides, the “%Inh” value in the assay on MST1R is 32%; in the assay with MST1 it was 11%; in the assay on MST2, 12%; with MST3, 8%; with MST4, 9%; in the assay on MUSK, 0%. Moreover, the “%Inh” value with MYLK2 was found to be 0%.

Take `OCCOCCn1ccc2ncnc(Nc3ccc(Oc4cccc(Cl)c4)c(Cl)c3)c21`: the “%Inh” value turned out to be 0% with MERTK; 0% with MET; 0% in the assay on MINK; 0% with MKK7; 0% in the assay on MKNK1; 3% in the assay on MKNK2. Further, the “%Inh” value in the assay with MLCK was 0%; with MLK1, 0%; with MLK2, 37%; in the assay on MLK3 it was 22%; with MRCKA it was 0%; with MRCKB, 0%. The “%Inh” value was 0% in the assay on MST1R; 0% in the assay on MST1; 0% in the assay on MST2; 0% in the assay with MST3; 0% with MST4; 46% in the assay on MTOR. For the same compound, the “%Inh” value in the assay on MUSK and in the assay with MYLK2 was 0% throughout.
